# Screening results from PubChem BioAssay.
# Only some compounds are listed: those with a hit (about 5.9% of all), similar ones and a draw of the others.
# PRMT1 FP inh = PRMT1 methyltransferase inhibitors, primary screen, biochemical, fluorescence polarization. Protein arginine N-methyltransferase 1 (Homo sapiens), Q99873. recombinant PRMT1, activity-based probe fluorescence polarization. inhibition, % at 2.79 µM. hit rate 1.3% among 370,000;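 active = inhibition above about 21% made by adding two undisclosed values, limit read from the data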
# ABHD5 PLIN5 PPI = ABHD5-PLIN5 interaction inhibitors, primary screen, cell lysate, split luciferase complementation, luminescence. inhibition, % at 4 µM. AID 602281, 2012. hit rate 0.78% among 360,000. Split G. princeps luciferase complementation, 4 h;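 active = inhibition above the mean inhibition across every tested compound plus 3 SD, cut at about 22% in these data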;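 note: 0% = DMSO only wells and the 100% control is not disclosed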
# ALR inh = inhibitors of human ALR sulfhydryl oxidase, primary screen, biochemical, H2O2 detection, HRP-luminol luminescence, single point; purified ALR, DTT oxidation; inhibition, % (no concentration beside the values); hit rate 3.8% among 290,000; AID 485317, 2010; FAD-linked sulfhydryl oxidase ALR (Homo sapiens), P55789;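 active = mean replicate inhibition above about 79%, with every replicate also reaching it, limit read from the data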
# rCAG RNA binder = binders of r(CAG) RNA repeats, primary screen, biochemical, fluorescence; r(CAG) RNA repeat, TO-PRO-1 dye displacement fluorescence; inhibition, % at 3 µM; hit rate 1.3% among 370,000;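 active = inhibition above the plate cutoff, the mean of all test compounds on that plate plus 3 SD, cut at about 35% in these data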;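 note: 0% = DMSO alone and 100% = 100 µM mitoxantrone as full dye displacement; higher means more dye released from RNA so lower well fluorescence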
# LANA-H2B inh = blockers of LANA interaction with H2A/H2B – biochemical, FP readout, HTS, primary screen; Protein LANA1 (Human herpesvirus 8 type P (isolate GK18)), Q9QR71; cell-free LANA-H2A/H2B peptide, fluorescence polarization; inhibition, % (test concentration not listed); hit rate 0.6% among 320,000; AID 2629, 2010; in the data active = inhibition mostly above about 10%, no sharp cut-off; inactive = mostly below about 6.7%
# Rtt109 HAT inh = inhibitors of C. albicans Rtt109/Vps75 HAT, primary screen, biochemical, ThioGlo CoA-SH fluorescence, plate reader | inhibition, % at 34.9 µM | purified Rtt109/Vps75, 4 h | hit rate 0.16% among 330,000;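 active = inhibition of at least 50% in every replicate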
# * hit, by the source's call; / = no result shown.
SMILES,PRMT1 FP inh,ABHD5 PLIN5 PPI,ALR inh,rCAG RNA binder,LANA-H2B inh,Rtt109 HAT inh
CCOc1ccc(C2NC(=O)c3sc(=S)n(-c4ccccc4)c3N2)cc1 (centres undefined),7,-3,81*,7,3,5
Cc1ccc(NC(=O)C2CCCN(S(=O)(=O)c3cnc[nH]3)C2)cc1C (centres undefined),-1,-3,98*,1,4,-3
N#C/C(=C\c1ccccc1)C(=O)N(c1ccccn1)C1CCCCC1,-1,-1,50,-4,-4,-2
Cc1cc(F)ccc1C(O)c1ncc(-c2cccc(OCc3ccccc3)c2)[nH]1 (centres undefined),-5,-2,/,8,/,/
Cc1[nH]c2ccccc2c1CCNC(=O)CCC(=O)c1ccccc1,-2,0,95*,1,0,2
Cc1ccc(C(=O)NCC(=O)OC(C)C(=O)Nc2ccccc2[N+](=O)[O-])s1 (centres undefined),3,-3,-4,-1,-1,-3
CCCCCCCCC[n+]1cccc2c3ccccc3ccc21,/,29*,-13,/,-6,8
COc1ccccc1OCCNC(=O)c1ccc2c(c1)CCC2,2,-6,/,21,0,-7
CN1CCC(N[C@@H](Cc2ccccc2)C(=O)NCC(c2ccccc2)c2ccccc2)(C(=O)NC2CCCCC2)CC1,-3,/,/,/,/,/
C#CCN(C1CC1)S(=O)(=O)c1ccccc1Br,-4,/,/,-1,/,/
COc1ccc(NC(=O)CSc2nnc(Cc3ccc(C)cc3)c(=O)n2N)cc1OC,12,3,91*,3,-2,-12
O=C(CN1C(=O)NC(c2ccccc2)(c2ccccc2)C1=O)NC1CCCCC1,1,-6,/,-1,/,4
O=C(NC1CCCC1)C1CCCN(S(=O)(=O)c2cnc[nH]2)C1 (centres undefined),-4,2,96*,0,1,2
Nc1nc2c(ncn2[C@@H]2O[C@H](C(=O)NCCCc3ccccc3)[C@@H](O)[C@H]2O)c(=O)[nH]1,3,/,/,3,/,/
CC(=O)CC[C@H]1CC[C@]2(CCCN(C(=O)C3CCCC3)C2)O1,-1,/,/,0,/,/
COc1cccc(CN2CCC2(C)C(=O)Nc2cccc(NS(C)(=O)=O)c2)c1OC (centres undefined),0,-5,/,1,/,/
COc1cccc(C(=O)N[C@@H](CC(C)C)C(=O)N2CCC[C@H]2C(=O)NCc2ccccc2)c1,-4,/,/,-2,/,/
Cc1onc(C(=O)Nc2sc3c(c2C#N)CCCC3)c1[N+](=O)[O-],5,-2,90*,8,-3,3
Cc1cc(Cl)ccc1-c1cc2nc(NCCCN(C)C)n(C)c(=O)c2s1,3,1,/,5,/,/
Cn1ccc2cc(S(=O)(=O)N3CCN(S(=O)(=O)c4c(F)cccc4F)CC3)ccc21,-1,/,/,/,/,/
COc1ccccc1OCCC(=O)N1CCN(c2ccccc2OC)CC1,-3,2,82*,-8,3,-7
COc1ccc(N2CCN(S(=O)(=O)c3cnc[nH]3)CC2)cc1,-1,-2,4,1,33*,-2
COc1ccccc1-c1cccc(-c2nc(C(=O)Nc3nccs3)cc3c2[C@H](CCO)N(C(C)=O)C3)c1,2,4,/,10,/,/
CCN(CC)C(=O)CC(c1ccc(N(C)C)cc1)c1c(OC)cc(OC)c2ccc(=O)oc12 (centres undefined),2,-5,98*,6,2,-7
COc1cc2sc3cc(NCCCN4CCOCC4)ccc3c(=O)c2cc1OC,4,-1,99*,-4,5,-233
SMILES,PRMT1 FP inh,ABHD5 PLIN5 PPI,ALR inh,rCAG RNA binder,LANA-H2B inh,Rtt109 HAT inh
O=C(COC(=O)c1cc(S(=O)(=O)N2CCOCC2)ccc1F)NC1CCCCC1,0,-6,/,-2,/,-1
Cc1c(NC(=O)c2nn(C(C)C)c(=O)c3ccccc23)c(=O)n(-c2ccccc2)n1C,-8,10,/,1,/,/
COc1ccc(CNC(=O)CSCc2cnn(-c3ccccc3)c2-n2cccc2)cc1,-1,-10,-24,-1,-1,-5
Cc1noc(C)c1CSCC(=O)NC1=NCCS1,6,-12,97*,2,0,10
Clc1ccc2nc(N3CCCCC3)sc2c1,7,-5,14,-1,7,4
Cc1ccc(CN2C(=O)N/C(=C\c3ccc(N4CCOCC4)cc3)C2=O)cc1,-3,-1,/,3,/,4
CCCCCCN1CCS(=O)(=O)N(Cc2ccc(F)cc2)C(C(=O)OC)C1 (centres undefined),6,/,/,3,/,/
O=C(NC(=S)Nc1ccc(O)cc1)c1cncc(Br)c1,12,-7,99*,2,-4,0
COC(=O)c1c(NC(C)=O)sc(C(=O)Nc2ccccc2)c1C,-2,3,-7,1,-7,-8
O=C(c1cc(Br)ccc1Cl)N1CCCC1,0,3,-18,-2,11*,5
Cc1cc(C(=O)CSC(C)c2nc3ccccc3c(=O)[nH]2)c(C)n1C (centres undefined),10,-15,99*,2,1,-5
O=C(Nc1cccc(-c2csc(Nc3ccc(Cl)cc3)n2)c1)c1cccc(C(F)(F)F)c1,-1,-10,-9,40*,3,-4
O=[N+]([O-])c1cccc(CSc2ncnc3ccccc23)c1,-2,-3,99*,-2,-3,2
COc1ccc(NC2CCCN(C(=O)CCc3cccc(F)c3)C2)cc1 (centres undefined),-2,-5,99*,-5,-4,1
Nc1cc(C(F)(F)F)ccc1NCCc1ccccn1,3,1,98*,-5,0,-6
CSc1ccccc1NC(=O)Cn1ccsc1=N,1,-2,-5,-1,11*,-8
CN(C)S(=O)(=O)c1ccc(Cl)c(NC(=O)COC(=O)[C@@H]2CCCN2C(=O)c2cccs2)c1,-5,1,5,-2,-2,-2
